According to the supplement of paper PMC8387472:

Key:
Details in all cases: mESC; 2uM; 72 h treatment, harvest day 5
[1] = compound: O=c1cc(N2CCOCC2)oc2c(-c3ccc4c(c3)OCCO4)csc12; assay: fraction of edited reads among all mapped reads; higher = more Cas9 editing
Mercaptopurine (6-MP) = compound: S=c1[nH]cnc2nc[nH]c12 [Mercaptopurine (6-MP)]; assay: as above
[2] = compound: S=c1nc[nH]c2nc[nH]c12 [6-Mercaptopurine (6-MP) Monohydrate]; assay: as above
[3] = compound: CC(=O)O/N=C1\C(=O)N(Cc2cc(Cl)ccc2Cl)c2ccc(Cl)cc21; assay: fraction of microhomology deletions among edited reads; higher = more MH deletions
[4] = compound: CC(C)(C#N)c1ccc(N2C(=O)OCc3cnc4ccc(-c5cnc6ccccc6c5)cc4c32)cc1; assay: as above
[5] = compound: CCCCOc1c(C(=O)c2c(F)cc(C)cc2F)c[nH]c2nncc1-2; assay: as above
[6] = compound: CCN1CCN(CC(=O)Nc2ccc(-c3cccc4c(=O)cc(N5CCOCC5)oc34)c3sc4ccccc4c23)CC1; assay: as above
[7] = compound: CCc1c2c(nc3ccc(OC(=O)N4CCC(N5CCCCC5)CC4)cc13)-c1cc3c(c(=O)n1C2)COC(=O)[C@]3(O)CC [Irinotecan HCl Trihydrate]; assay: as above
[8] = compound: CCn1c(=O)c(-c2ccc(Cl)cc2Cl)cc2cnc(Nc3ccc(N4CCNCC4)c(F)c3)nc21; assay: as above
[9] = compound: CNc1ccc([N+](=O)[O-])c(Nc2ccc3[nH]ncc3c2)n1; assay: as above

Row | Target | fraction of edited reads among all mapped reads [1] | fraction of edited reads among all mapped reads (Mercaptopurine (6-MP)) | fraction of edited reads among all mapped reads [2] | fraction of microhomology deletions among edited reads [3] | fraction of microhomology deletions among edited reads [4] | fraction of microhomology deletions among edited reads [5] | fraction of microhomology deletions among edited reads [6] | fraction of microhomology deletions among edited reads [7] | fraction of microhomology deletions among edited reads [8] | fraction of microhomology deletions among edited reads [9]
1 | 4.0 (DMSO control at this site: 1-bp insertion 0.146, MH deletion 0.523, edited 0.125) ACGCCTTAGTGCACGAGTGACGGGATAATGTGGTCTCAGGTAATTGATAGGCTTCCAACTT | 0.0874 | 0.174 | 0.122 | 0.582 | 0.526 | 0.507 | 0.635 | 0.564 | 0.591 | 0.527
2 | 46.0 TTAAGAGCAATGTTCACGCAACTTGAAATTATATCTGTGGTCTTCAAATTGTCTTTTGTCA | – | – | 0.0652 | – | 0.597 | 0.422 | – | – | – | 0.376
3 | 15.0 GCGCCTCCAATGACCCAGTGGGATCCTACTCCATAATGGGATCCTGGGGATTCCTCGCTCC | – | – | 0.132 | 0.354 | 0.378 | – | – | – | – | –
4 | 20.0 (DMSO control at this site: 1-bp insertion 0.349, MH deletion 0.138, edited 0.084) TACAGGTGTAGACTGGTTACGTGGCTGCGGAATTGACTGGTTACGTGGCTGCGGAATTTTG | 0.0465 | 0.111 | 0.082 | 0.235 | 0.239 | 0.174 | 0.285 | 0.222 | 0.12 | 0.136
5 | 7.0 (DMSO control at this site: 1-bp insertion 0.128, MH deletion 0.374, edited 0.098) TACTCAACCGAGACCTACGCGAACCGAAATCGTATGCCGGTGCGCAAGCAGGGCTGGCGTC | 0.067 | – | 0.0891 | 0.489 | 0.456 | 0.404 | 0.477 | 0.484 | 0.417 | 0.442
6 | 34.0 (DMSO control at this site: 1-bp insertion 0.184, MH deletion 0.385, edited 0.103) ATTATAGGACCCTGAGGGAGCAGAGATGTGGGAATGGGGGCCGAGCCAATTGTGATGTAAG | 0.0512 | 0.114 | 0.0949 | 0.51 | 0.538 | 0.496 | 0.585 | 0.527 | 0.53 | 0.524
7 | 3.0 (DMSO control at this site: 1-bp insertion 0.109, MH deletion 0.149, edited 0.09) TGCTAGCGCCCCCACAAAGCGGACCAGCCAGCACTATAGGGAATAAGGCCAACTTGCACCC | 0.0464 | 0.123 | 0.0926 | 0.225 | 0.161 | 0.199 | 0.266 | 0.222 | 0.226 | 0.188
8 | 21.0 CGATTGAGAGTCAAACGGGCCAGAAAACTCCGGGAACGGGCCAGAAAACTCCGGGGCATGG | 0.0627 | 0.169 | 0.117 | 0.191 | 0.163 | 0.144 | 0.276 | 0.188 | – | 0.197
9 | 8.0 GCATGCGTGTTTTGGGACAATGTAGTATACATTTGGGAGGCTCTCAGCTTTTCCCAATAAA | – | – | 0.017 | 0.107 | 0.0584 | 0.0574 | – | – | – | –
10 | 47.0 (DMSO control at this site: 1-bp insertion 0.095, MH deletion 0.585, edited 0.118) GAGTGGTCCCGAGCCAGGAACTGTGTGTGTTGCAGGGGGGCAGTAACTCCCCAACTCCCTC | 0.0673 | 0.143 | 0.101 | 0.564 | 0.539 | 0.518 | 0.62 | 0.473 | 0.597 | 0.542
11 | 2.0 (DMSO control at this site: 1-bp insertion 0.364, MH deletion 0.356, edited 0.125) GGTGCCCCCGAGACCTACGCGAACCGAAATCGATGTCCGGTGCGCAAGCAGGGCTGGCGTC | 0.0694 | 0.166 | 0.112 | 0.422 | 0.343 | 0.375 | 0.513 | 0.414 | 0.384 | 0.345
